Shown are actives, neighbours in structure and some others; about 1.2% of the full set was active somewhere.
NTR1 ag: agonists of human NTR1, primary screen, imaging, U2OS cells, beta-arrestin-GFP, high content. 330,000 compounds, 0.17% hits. activation, % at 20 µM. NTR1-U2OS beta-arrestin-GFP spot imaging, agonist mode. Neurotensin receptor type 1 (Homo sapiens), P30989;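 active = activation at or above 40% of the spot to cytoplasm intensity ratio, with at least 20 cells analyzed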;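 note: 0% = DMSO without peptide and 100% = 100 nM NTR1 peptide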
GRK2 aptamer HTS: compounds blocking aptamer binding on GRK2 – biochemical, human GRK2, bead flow cytometry, HTS, primary screen. inhibition of aptamer binding, % at 10 µM. 330,000 compounds, 0.59% hits. Beta-adrenergic receptor kinase 1 (Homo sapiens), P25098. FAM-aptamer displacement from GRK2;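 active = inhibition of aptamer binding above 40%, roughly 3 SD of noise, on plates passing a quality check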;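 note: median bead fluorescence of bound FAM aptamer so fluorescent compounds give negative values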
Target sequence (P25098 whole entry, looked up): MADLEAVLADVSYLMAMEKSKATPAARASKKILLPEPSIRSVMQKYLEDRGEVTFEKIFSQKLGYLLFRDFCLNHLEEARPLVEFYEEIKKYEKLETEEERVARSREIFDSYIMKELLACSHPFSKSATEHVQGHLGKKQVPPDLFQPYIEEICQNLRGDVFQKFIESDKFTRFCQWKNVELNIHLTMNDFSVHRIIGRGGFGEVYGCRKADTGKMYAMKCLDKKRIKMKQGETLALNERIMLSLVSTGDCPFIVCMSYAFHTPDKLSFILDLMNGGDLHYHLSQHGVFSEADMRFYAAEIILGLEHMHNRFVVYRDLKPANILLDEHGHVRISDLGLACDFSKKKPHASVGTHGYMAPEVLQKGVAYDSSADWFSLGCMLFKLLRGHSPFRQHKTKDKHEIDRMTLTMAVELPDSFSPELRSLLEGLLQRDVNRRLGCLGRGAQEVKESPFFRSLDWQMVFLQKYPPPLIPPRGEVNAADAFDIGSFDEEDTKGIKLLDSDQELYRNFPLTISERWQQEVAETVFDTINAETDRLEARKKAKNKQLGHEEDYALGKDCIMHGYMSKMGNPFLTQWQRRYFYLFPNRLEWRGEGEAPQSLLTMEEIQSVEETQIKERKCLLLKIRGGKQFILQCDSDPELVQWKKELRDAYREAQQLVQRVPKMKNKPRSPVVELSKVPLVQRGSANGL
Platelet DG rel: inhibitors of platelet dense granule secretion, primary screen, cell-based, MLPCN, human platelets | human platelet-rich plasma, SFLLRN dense granule ATP release, luminescence | inhibition, %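 (compounds screened at 7.5 µM in platelet-rich plasma)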 | 300,000 compounds, 0.22% hits | AID 1663, 2009;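 active = mean replicate score, as percent of positive control, at or above 50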
MIN6 prolif: inducers of MIN6 beta-cell proliferation, primary screen, ATP luminescence, uHTS; MIN6 cells proliferation, ATPlite luminescence, 48 h; cells starved in 0.2% serum; 100% = growth in 10% serum; proliferation, % at 10 µM; 330,000 compounds, 0.29% hits; AID 2380, 2010;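 active = compounds whose signal lies at least 3.5 SD above the mean of all wells on their plate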;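 note: 0% = DMSO-treated cells in low-serum medium and 100% = 10% serum control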
GRK2 inh confirm: GRK2 aptamer-displacing inhibitors, retest, confirmation, biochemical, cherry pick 1, bead flow cytometry; shares compounds with GRK2 aptamer HTS; bead-bound GRK2, FAM-aptamer displacement; aptamer displacement, % at 10 µM; 2,000 compounds, 4% hits; AID 504451, 2011;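 active = aptamer displacement above 40%, near three times the noise of non-fluorescent compounds, on plates passing quality checks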;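 note: negative values mostly reflect intrinsic compound fluorescence rather than true enhancement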
FAM quench CP1: aptamer fluorescence quenching in GRK2 counter-screen. shares compounds with GRK2 aptamer HTS. Carboxyfluorescein RNA aptamer on beads, flow cytometry quenching; hits give low values. fluorescence response (% of DMSO), % at 10 µM. 2,000 tested, under 10 active;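 active = compounds that quench the bead-bound fluorescent RNA probe, cutting fluorescence to under half of the solvent control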;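 note: counterscreen run without GRK2 so only probe quenching by compound is measured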
GRK2 confirm 2: GRK2 aptamer-displacing inhibitors, hit retest, confirmation, biochemical, cherry pick 2, bead flow cytometry. shares compounds with GRK2 aptamer HTS. bead-bound GRK2, FAM-aptamer displacement. inhibition of aptamer binding, % at 10 µM. 360 tested, under 10 active. AID 504782, 2011;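 active = inhibition of aptamer binding above 40%, about triple the noise seen with nonglowing compounds, on plates passing quality control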;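 note: negative values mostly come from compounds that fluoresce themselves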
FAM quench CP2: quenches fluorescent RNA aptamer, GRK2 hit artifact; AID 588494; fluorescence response vs DMSO, % at 10 µM; shares compounds with GRK2 aptamer HTS; 360 tested, under 10 active; carboxyfluorescein RNA aptamer beads, flow cytometry quenching; hits give low values;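 active = response vs DMSO under 50%, meaning signal dropped by over half, treated as fluorescence quencher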;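 note: labelled aptamer on streptavidin beads without GRK2 as a quench counter-screen; 100% = bead fluorescence of DMSO wells and lower means quenching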
An asterisk follows results filed as active; ? = inconclusive; · = not tested or not shown.

SMILES	NTR1 ag	GRK2 aptamer HTS	Platelet DG rel	MIN6 prolif	GRK2 inh confirm	FAM quench CP1	others
c1ccc2cc(OCCOCCOc3ccc4ccccc4c3)ccc2c1	3	55*	12	-6	-4	101
O=C(CCNC(=O)N1CCn2c1nc1ccccc12)NCc1ccccc1	0	2	-4	-4	·	·
Nc1nn(-c2ccccc2)c2ccc([N+](=O)[O-])cc12	-1	75*	32	-2	2	85
COc1ccc(-c2cccc(C3CC=CC4C3C(=O)N(Cc3ccccc3)C4c3cc(C)ccc3F)c2)cc1 (configuration not stated)	7	·	0	-6	·	·
CCN(CC(=O)Nc1c(F)cccc1F)C(=O)c1cc2ccccc2oc1=O	0	100*	-3	-5	1	103
CCC(=O)N1c2ccc(S(=O)(=O)CCC(=O)N3CCN(c4ccccc4F)CC3)cc2CC1C (configuration not stated)	0	0	?	1	·	·
Cn1c(=O)[nH]c(=O)c2c1nc(SCC(=O)O)n2CCOc1ccccc1	-2	0	1	6	1	96
NNC(=O)c1cccc(COc2ccc3c(c2)CCC3)c1	1	2	18	-4	·	·
CCOC(=O)/C=C1\SCC(=O)N1CC(=O)Nc1cc(S(=O)(=O)N(C)C)ccc1C	1	2	·	0	·	·
CCc1ccc(NC(=S)NC(=O)CC(C)C)cc1	-2	69*	1	-6	0	102
O=C(CSc1nnc(-c2ccncc2)o1)N1CCCC1	4	1	-2	1	·	·
O=[N+]([O-])c1ccc(-c2c(-c3ccccc3)ncc3ccc(F)cc23)cc1	10	100*	·	-6	3	104
COC(=O)c1cc(S(=O)(=O)NCCN2CCOCC2)cn1C	1	0	-4	0	·	·
O=C(c1cccs1)N1CCN(Cc2nc3ccccc3c(=O)[nH]2)CC1	0	5	-2	-2	·	·	GRK2 confirm 2=-9;FAM quench CP2=98
Cc1noc(C)c1COc1ccc(C(=O)N2CCN(S(=O)(=O)c3cccc(F)c3)CC2)cc1	1	0	·	-3	·	·
CC1CC(C)CN(S(=O)(=O)c2ccc(C(=O)N3CCN(c4ccccc4)CC3)cc2)C1 (configuration not stated)	0	2	-1	-2	4	95
COc1ccccc1-c1cc(C(F)(F)F)nc(S(=O)(=O)CCCC(=O)NCc2ccc(F)cc2)n1	21	48*	14	-7	0	98	GRK2 confirm 2=-2;FAM quench CP2=101
Cc1cc(NC(=O)Cc2ccccc2[N+](=O)[O-])no1	0	2	-8	-2	·	·
O=C(/C=C/c1ccc(Br)o1)OCc1nc2ccsc2c(=O)[nH]1	1	88*	1	3	16	99
Cc1ccc(S(=O)(=O)N2CCOCC2)cc1NC(=O)COC(=O)c1ccc2c(c1)OCCO2	-1	0	8	0	·	·
CC1(c2ccccc2)CC(C)(C)N2C(=O)Cc3cccc1c32 (configuration not stated)	9	50*	-2	-2	1	99
COc1ccccc1-c1cc(C(F)(F)F)nc(S(=O)(=O)CCCC(=O)NC(C)C)n1	18	0	-5	-3	·	·
CCOC(=O)/C=C1\SCC(=O)N1CC(=O)NCc1ccc(OC)c(OC)c1	3	95*	3	3	1	98
O=C(NC(CC1CCCCC1)C(=O)O)c1ccccc1 (configuration not stated)	0	99*	·	-2	6	102
CCCn1nc(C(=O)Nc2ccc(N3CCOCC3)cc2)c2ccccc2c1=O	4	2	·	-2	·	·
SMILES	NTR1 ag	GRK2 aptamer HTS	Platelet DG rel	MIN6 prolif	GRK2 inh confirm	FAM quench CP1	others
O=C(c1ccco1)N1CCN(Cc2nc3cc(Cl)ccc3c(=O)[nH]2)CC1	1	4	-36	-1	·	·	GRK2 confirm 2=-9;FAM quench CP2=102
O=C(NCc1ccco1)C1CCCN1C(=O)NCc1ccccc1 (configuration not stated)	3	0	-2	-4	1	97
O=C1CCC(c2ccccc2)=NN1	0	2	4	1	·	·
Cc1cc(C)nc(/N=C2\NC(=O)CC(C(=O)O)N2CCc2c[nH]c3ccccc23)n1 (configuration not stated)	-1	60*	-1	-1	-1	102
N#Cc1c(C#N)c(-c2ccccc2)n(-c2ccccc2)c1N	2	0	2	2	·	·
COC(=O)/C(C#N)=C/c1ccc(-c2ccc(S(N)(=O)=O)cc2)o1	2	0	4	3	·	·
COc1cccc(OCC(O)CN2CCC(CN3C(=O)c4cccc5cccc(c45)C3=O)CC2)c1 (configuration not stated)	3	0	-3	-5	·	·
COc1ccc(CNc2nc(-c3cccnc3)nn2S(C)(=O)=O)cc1	0	2	-1	-2	·	·
Cc1c(C(=O)OCC(=O)NCCc2ccc(S(N)(=O)=O)cc2)oc2ccccc12	2	0	·	-2	·	·
CN(C(=O)c1nc(-c2ccccc2)n(-c2ccccc2)n1)C1CCS(=O)(=O)C1 (configuration not stated)	-1	1	15	0	·	·
CCn1c(=O)c2cc(C(=O)NCCC(C)C)sc2c2ccccc21	11	51*	-1	-3	·	95
CCn1cc(CNC(=O)C2C3CCC(C3)C2C(=O)O)cn1 (configuration not stated)	-2	40	-1	-2	3	102
O=C(CN1CCN(S(=O)(=O)c2cccc(F)c2)CC1)Nc1ccnn1C1CCCC1	1	2	·	1	·	·
Cc1occc1C(=O)N=Nc1c(O)[nH]c2ccc(Br)cc12	2	0	-8	-1	·	·
NCCCC[C@@H]1NC(=O)c2cc([N+](=O)[O-])cc(I)c2SC[C@@H](C(N)=O)NC(=O)[C@H](Cc2ccc(O)cc2)NC1=O	-5	69*	-2	-4	-39	104
O=C(CCC(=O)N1CCN(c2ccccc2F)CC1)N1CCN(c2ccccc2)CC1	1	0	8	-2	-2	99
CN(C)/C=C/C=C1C(=O)CCCC1=O	1	42*	7	-2	11	102
O=C(COC(=O)/C=C/c1ccco1)Nc1ncc(Cl)cc1Cl	0	60*	3	4	10	100

Compound activity deposited in PubChem BioAssay by several laboratories.
